Data: PubChem BioAssay AID1159580 (chemical genetic matrix, 2015)
Several values for one entry are separate records, joined by “and”; a condition that tells them apart may be missing. Identical values can stand only once. Among all 5,500 compounds or so, about 2,000 (36%) were called active. About 18% were inconclusive and are not listed. Rule as the data show it: active = normalized growth mostly below about 0.91 (no sharp cut-off); inconclusive = no clear call, values can overlap the other calls; inactive = mostly above about 0.92. Some of the results follow.

Assay: chemical genetic growth profiling, strain panel (AID 1159580);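 also: tested at 20 µM; growth read once vehicle control cultures reached saturation at 30 °C; 1 = growth at the plate median or of vehicle wells; lower values mean less growth of the strain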
Settings: S. cerevisiae deletion strains, growth OD

Measured: normalized growth

O=C1NS(=O)(=O)c2ccccc21
inactive: locus YAL013W, strain DEP1, stronger effect = lower value 1.01 | locus YAL021C, strain ccr4, stronger effect = lower value 0.965 | locus YAL026C, strain drs2, stronger effect = lower value 1.04 | locus YAL030W, strain snc1, stronger effect = lower value 1.02 | locus YBL061C, strain skt5, stronger effect = lower value 1.03 | locus YBR009C, strain hhf1, stronger effect = lower value 1.03 | locus YBR021W, strain FUR4, stronger effect = lower value 1.02 | locus YBR023C, strain chs3, stronger effect = lower value 1.02 | locus YBR171W, strain sec66, stronger effect = lower value 1.03 | locus YBR229C, strain ROT2, stronger effect = lower value 1.01 | locus YBR231C, strain swc5, stronger effect = lower value 1.02 | locus YBR279W, strain paf1, stronger effect = lower value 1.01 | locus YCL011C, strain gbp2, stronger effect = lower value 1.02 | locus YCL016C, strain dcc1, stronger effect = lower value 0.988 | locus YCL029C, strain bik1, stronger effect = lower value 0.994 | locus YCL061C, strain MRC1, stronger effect = lower value 1.02 | locus YCL069W, strain vba3, stronger effect = lower value 1.02 | locus YCR088W, strain abp1, stronger effect = lower value 1.02 | locus YDL005C, strain med2, stronger effect = lower value 1.03 | locus YDL035C, strain GPR1, stronger effect = lower value 0.994 | locus YDL040C, strain nat1, stronger effect = lower value 1.02 | locus YDL074C, strain BRE1, stronger effect = lower value 1.01 | locus YDL101C, strain DUN1, stronger effect = lower value 1.01 | locus YDL134C, strain PPH21, stronger effect = lower value 1 | locus YDL185W, strain tfp1, stronger effect = lower value 0.994 | locus YDL192W, strain arf1, stronger effect = lower value 1 | locus YDR001C, strain nth1, stronger effect = lower value 1.01 | locus YDR069C, strain doa4, stronger effect = lower value 1.04 | locus YDR101C, strain arx1, stronger effect = lower value 0.983 | locus YDR137W, strain rgp1, stronger effect = lower value 1.03 | locus YDR159W, strain sac3, stronger effect = lower value 1.11 | locus YDR162C, strain NBP2, stronger effect = lower value 0.998 | locus YDR195W, strain ref2 0.993 | locus YDR297W, strain sur2, stronger effect = lower value 1.02 | locus YDR318W, strain mcm21, stronger effect = lower value 0.979 | locus YDR334W, strain swr1, stronger effect = lower value 1.02 | locus YDR335W, strain msn5, stronger effect = lower value 1.01 | locus YDR388W, stronger effect = lower value 0.991 | locus YDR392W, strain spt3, stronger effect = lower value 0.957 | locus YDR502C, strain sam2, stronger effect = lower value 0.995 | locus YEL003W, strain gim4, stronger effect = lower value 1.03 | locus YEL037C, strain rad23, stronger effect = lower value 1.01 | locus YEL061C, strain CIN8 (second series), stronger effect = lower value 1.02 | locus YEL061C, strain CIN8, stronger effect = lower value 1.01 | locus YER015W, strain faa2, stronger effect = lower value 1.02 | locus YER016W, strain bim1, stronger effect = lower value 1.02 | locus YER110C, stronger effect = lower value 0.987 | locus YER111C, strain swi4, stronger effect = lower value 1.02 | locus YER155C, strain BEM2 (second series), stronger effect = lower value 1.07 | locus YER155C, strain BEM2, stronger effect = lower value 0.997 | locus YER167W, strain BCK2, stronger effect = lower value 1 | locus YFR010W, strain ubp6, stronger effect = lower value 1.03 | locus YGL078C, strain dbp3, stronger effect = lower value 1 | locus YGL086W, strain mad1, stronger effect = lower value 0.998 | locus YGL167C, strain pmr1, stronger effect = lower value 1.02 | locus YGL173C, strain kem1, stronger effect = lower value 1.06 | locus YGL227W, strain vid30, stronger effect = lower value 1.02 | locus YGL240W, strain doc1, stronger effect = lower value 1.05 | locus YGL248W, strain PDE1, stronger effect = lower value 1.03 | locus YGL253W, strain hxk2, stronger effect = lower value 1.05 | locus YGR078C, strain PAC10, stronger effect = lower value 1.05 | locus YGR135W, strain pre9, stronger effect = lower value 0.984 | locus YGR252W, strain gcn5, stronger effect = lower value 0.976 | locus YHR013C, strain ard1, stronger effect = lower value 1.02 | locus YHR027C, strain rpn1, stronger effect = lower value 1.05 | locus YHR030C, strain SLT2, stronger effect = lower value 1 and 0.989 | locus YHR079C, strain IRE1 (second series), stronger effect = lower value 0.984 | locus YHR079C, strain IRE1, stronger effect = lower value 0.984 | locus YHR094C, strain hxt1, stronger effect = lower value 0.988 | locus YHR129C, strain ARP1, stronger effect = lower value 1.02 | locus YHR142W, strain chs7, stronger effect = lower value 1.03 | locus YHR200W, strain rpn10, stronger effect = lower value 0.991 | locus YIL066C, strain RNR3, stronger effect = lower value 1.02 | locus YIL073C, strain SPO22, stronger effect = lower value 0.958 | locus YIL125W, strain kgd1, stronger effect = lower value 0.989 | locus YIR030C, strain dcg1, stronger effect = lower value 0.998 | locus YJL092W, strain hpr5, stronger effect = lower value 1.02 | locus YJL095W, strain BCK1 (second series), stronger effect = lower value 1.02 | locus YJL095W, strain BCK1, stronger effect = lower value 1.04 and 0.999 | locus YJL115W, strain asf1, stronger effect = lower value 1.02 | locus YJL129C, strain trk1, stronger effect = lower value 1.04 | locus YJL134W, strain LCB3, stronger effect = lower value 0.999 | locus YJL154C, strain vps35, stronger effect = lower value 1.02 | locus YJL164C, strain tpk1, stronger effect = lower value 0.993 | locus YJL166W, strain qcr8, stronger effect = lower value 1.04 | locus YJL168C, strain set2, stronger effect = lower value 0.984 | locus YJL187C, strain SWE1 (second series), stronger effect = lower value 1.03 | locus YJR043C, strain POL32, stronger effect = lower value 0.977
